# Compound activity: PubChem BioAssay, several laboratories
# Only some compounds are listed: those with a hit (about 1.5% of all), similar ones and a draw of the others.
# MLLE-PAM2 inh: inhibitors of microRNA-mediated deadenylation, human PABP1 MLLE binding. inhibition, % at 20 µM. GST-MLLE / FITC-PAM2 fluorescence polarization. hit rate 0.36% among 360,000. AID 588489. P11940; in the data active = inhibition above about 35%, passing the limit was not always enough;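 also: plate controls were DMSO wells with GST-MLLE for no effect and wells lacking GST-MLLE protein for full effect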
# PABP polyA inh: blocks human PABP binding to poly(A) RNA; P11940; calls only at 35 µM; fluorescence polarization; hit rate 1% among 290,000; AID 2014;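 also: calls also rest on retests at 20 µM and on dose response follow-up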
# eIF4H inh: inhibitors of RNA binding by human eIF4H; Q15056; eIF4H fluorescence polarization binding assay; inhibition, % at 35 µM; hit rate 0.94% among 290,000; AID 2012;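 also: calls also rest on retests at 20 µM and on dose response follow-up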
# eIF4E 4G PPI: eIF4E/eIF4G interaction inhibition in translation initiation | inhibition, % at 21.7 µM | hit rate 0.37% among 220,000 | P63073+Q04637 | AID 782 | TR-FRET eIF4E-eIF4GI(517-606) binding, 2 h;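 active = inhibition above about 30%, limit read from the data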;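 also: 0% = full FRET control wells and 100% = background wells lacking eIF4GI fragment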
# Active calls of the source: *; i = inactive; ? = inconclusive; . = no result given; + = active, no number; [ ] = remark or other dose. Unless noted, no rule for the calls is given here.
SMILES,MLLE-PAM2 inh,PABP polyA inh,eIF4H inh,eIF4E 4G PPI
COc1cccc(CN(C)CC(=O)NC(=O)NCc2ccco2)c1,3,+,50*,-10
Cc1cccc(NC(=S)N/N=C2/CCCCc3ccccc32)c1,34,i,12,5
Cc1sc2ncnc(NCc3cccs3)c2c1C,-4,i,-10,5
COc1ccc(CCNCC(=O)Nc2ccc(C)c(S(=O)(=O)N(C)C)c2)cc1,-3,+,+,-2
O=C(N/N=C/c1ccccc1O)C1(O)c2ccccc2-c2ccccc21,3,+,+,-2
Nc1ccc(N(c2ccccc2)c2ccc(N)cc2)cc1,-6,i,6,41*[fluorescence artefact?]
Cc1ccc(CNS(=O)(=O)c2ccc([N+](=O)[O-])cc2)cc1,1,i,6,.
O=C(CNCc1ccncc1)Nc1cc(S(=O)(=O)N2CCCCC2)ccc1Cl,-40,i,104*,-1
CCOC(=O)c1c(N)sc2c1CCC(CC)C2 (configuration not stated),18,i,7,8
O=C(c1ccco1)N1CCN(C(=O)c2cc(-c3ccccn3)nc3ccc(Cl)cc23)CC1,-1,i,100*,0
CC1(C(=O)Nc2cnc3ccccc3c2)CCN1Cc1ccc(-c2ccccc2)o1 (configuration not stated),21,.,.,.
O=Nc1ccc(NO)c2ccccc12,-6,.,.,.
CN(C)C(=S)Nc1ccc2c(c1)OCO2,11,i,-12,0
O=C(CSc1nc2ccccc2o1)c1cc2ccccc2oc1=O,38*,i,22,0
COc1cccc(CN2CCNC(=O)C2CC(=O)NCc2cn3ccccc3n2)c1OC (configuration not stated),15,+,86*,-3
Cc1ccc2nc(-c3cccc(Br)c3)c(Cc3cccc(Cl)c3)n2c1,-22,.,.,.
O=C(CSc1nccn(-c2ccc(Br)cc2)c1=O)NC1CCCC1,45*,.,.,.
CCc1nc2c(OCCOC)cccn2c1N(C)C(=O)c1ccco1,5,.,.,.
CCOC(=O)C1=CCN(S(=O)(=O)c2cccc(Cl)c2)C1c1ccc(Br)cc1 (configuration not stated),10,.,.,.
CCOC(=O)c1sc(NC(=O)/C=C/c2ccccc2)nc1C,26,i,11*,-3
Cc1cc(C(=O)COC(=O)c2ccncc2)c(C)n1Cc1ccco1,-29,+,55*,-5
COc1ccc(Cn2cc(CN3CCOCC3)nn2)cc1,3,.,.,.
C[C@@H]1CN([C@H](C)CO)C(=O)c2cc(Br)cnc2O[C@H]1CN(C)C(=O)Nc1ccccc1F,0,.,.,.
CCCCc1cc(=O)oc2cc(C)c(CN3CCCC3)c(O)c12,-38,+,60*,-5
CCC1(c2ccccc2)CN(C)C1=O (configuration not stated),18,.,.,.
SMILES,MLLE-PAM2 inh,PABP polyA inh,eIF4H inh,eIF4E 4G PPI
O=C1NN(c2ccc(F)cc2)C(=O)/C1=C\C=C\c1ccco1,0,+,88*,3
CC[n+]1c(/C=C/c2c[nH]c3ccccc23)ccc2cc(C)ccc21,.,i,?,32*
CC(=O)Nc1ccc(C(=O)OCC(=O)N(C)C2CCCCC2)cc1,2,i,+,1
O=C(c1cnc2sccn2c1=O)N1CCN(c2ccccc2Cl)CC1,-2,i,0,98*
CC1(C(=O)NS(=O)(=O)c2ccc(F)cc2F)CCN1C(=O)C1(c2ccc(Cl)cc2)CCC1 (configuration not stated),2,.,.,.
Brc1cccc(C2CC(c3ccccc3)n3nnnc3N2)c1 (configuration not stated),6,i,-5,34*
C#CCN(C[C@@H]1[C@@H](OC(=O)NCc2ccco2)[C@@H](OC(=O)NCc2ccco2)CN(C(=O)OC(C)C)N1C(=O)OC(C)C)S(=O)(=O)c1ccc(C)cc1,-10,.,.,.
C=CCNC(=S)N/N=C(\C)c1ccc(OC)cc1,18,i,8,-12
S=C(Nc1ccccn1)NC1CCCCC1,-42,i,3,94*
